Screens from PubChem BioAssay.
Cardio protect: myocardial damage modulation in H9c2 cells; H9c2 cardiomyocytes, H2O2 injury protection, ATPLite, 2 h; protection from H2O2 cell death, % at 20 µM; AID 588492; 0.63% of 360,000 active;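 active = compounds giving at least 50% protection of heart cells from peroxide-induced death in the single-dose screen, raw or plate-pattern-corrected value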;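 also: 0% = DMSO wells with peroxide and 100% = DMSO wells without peroxide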
PfGluPho inh: PfG6PD (Plasmodium falciparum) enzyme inhibition | PfGluPho enzyme, NADPH resazurin-diaphorase fluorescence | inhibition, % at 20 µM | 0.78% of 350,000 active;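 active = inhibition reaching at least a set limit at 20 µM in the primary screen, cut at about 59% in these data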;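 also: 0% = DMSO wells with substrate and 100% = DMSO wells lacking glucose-6-phosphate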
NadD block: blocks S. aureus nicotinate mononucleotide adenylyltransferase. purified NadD enzyme, colorimetric absorbance read-out. inhibition, % at 20 µM. 0.78% of 360,000 active. AID 602399; in the data active = inhibition above about 26%
A3G deaminase: APOBEC3G (human) deaminase inhibition | inhibition, % at 20 µM | 0.28% of 330,000 active | recombinant A3G, ssDNA deamination FAM/TAMRA fluorescence | Q9HC16;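 active = inhibition of at least 40% at 20 µM, with no more than 30% in the related APOBEC3A deaminase screen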;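 also: plate controls were DMSO wells with A3G for no effect and wells lacking A3G enzyme for full effect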
Target sequence (Q9HC16 whole entry, looked up): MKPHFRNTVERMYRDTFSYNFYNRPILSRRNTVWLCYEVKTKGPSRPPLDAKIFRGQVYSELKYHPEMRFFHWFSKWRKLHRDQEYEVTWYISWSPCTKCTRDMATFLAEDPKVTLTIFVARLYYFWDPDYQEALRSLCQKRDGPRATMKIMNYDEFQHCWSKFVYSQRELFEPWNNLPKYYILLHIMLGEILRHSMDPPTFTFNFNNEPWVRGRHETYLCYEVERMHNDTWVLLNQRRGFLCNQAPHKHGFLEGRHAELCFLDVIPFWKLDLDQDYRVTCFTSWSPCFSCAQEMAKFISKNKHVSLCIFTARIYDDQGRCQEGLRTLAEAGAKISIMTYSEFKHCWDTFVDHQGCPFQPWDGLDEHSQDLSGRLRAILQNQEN
H9c2 TAG inh: triacylglycerol accumulation inhibition; H9c2 cells, Nile Red lipid (TAG) fluorescence; cells loaded with 200 µM oleic acid; inhibition, % at 12.5 µM; 0.66% of 230,000 active; AID 651582;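 active = pattern-corrected inhibition of lipid staining of at least 50% with the nuclear-stain viability signal not falling by more than 50%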;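 also: 0% = DMSO wells and 100% = triacsin C control wells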
APOBEC3A inh: inhibitors of human APOBEC3A DNA deaminase; P31941; recombinant A3A, FAM/TAMRA ssDNA deamination fluorescence; inhibition, % at 20 µM; 0.41% of 330,000 active;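 active = at least 40% inhibition at 20 µM here, with at most 30% in a related deaminase screen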;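 also: plate controls were A3A with DMSO for no effect and wells lacking A3A enzyme for full effect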
Target sequence (P31941 whole entry, looked up): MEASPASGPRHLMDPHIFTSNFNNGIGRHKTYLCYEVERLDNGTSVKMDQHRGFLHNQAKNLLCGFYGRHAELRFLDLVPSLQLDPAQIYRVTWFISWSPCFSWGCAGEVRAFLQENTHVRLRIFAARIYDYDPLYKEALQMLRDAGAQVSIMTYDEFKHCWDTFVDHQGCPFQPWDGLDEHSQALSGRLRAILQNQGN
Starred values were filed as active, the others as inactive; / = no result shown. Sampled rows, rich in hits. Any-hit rate of the full collection: about 2.9%.

SMILES | Cardio protect | PfGluPho inh | NadD block | A3G deaminase | H9c2 TAG inh | APOBEC3A inh
CCOc1cccc(C=Nc2cc(C)cc(C)c2O)c1O | 93* | 38 | 4 | -1 | / | 5
Cc1cccc(C)c1N(CC(=O)N1CCCC1)S(C)(=O)=O | 3 | 6 | 0 | -1 | 6 | 5
Cc1ccc(-c2n[nH]c(=S)n2/N=C/c2cccs2)cc1 | -3 | 35 | 2 | 17 | 0 | -9
N#CC1=C2SCC(O)(c3ccccc3)N2C(=O)CC1c1cccs1 (stereo not drawn) | 1 | -8 | 1 | / | / | /
COc1ccc(/C=C2\CN(Cc3ccccc3)C/C(=C\c3ccc(OC)cc3OC)C2=O)c(OC)c1 | 44 | -8 | 29* | -1 | 8 | 5
COC(=O)c1cc2ccccn2c2c(C(=O)OC)c(C(=O)OC)cc1-2 | 79* | 7 | -5 | 7 | / | -5
Brc1ccc(CSc2ccc3nnc(-c4cccnc4)n3n2)cc1 | 68* | -8 | 4 | -15 | 14 | -7
CCCCN(Cc1nc2ccccc2c(=O)[nH]1)C(=O)CN1C(=O)NC2(CCCCC2)C1=O | 83* | 17 | -1 | -3 | 3 | 0
CCCc1cc(=O)oc2c(CNc3ccc(OCC)cc3)c(O)ccc12 | 59* | 19 | -5 | -8 | / | 1
Cc1cccc(-c2n[nH]c(=S)n2/N=C/c2ccc(C)o2)c1 | -3 | 47 | -1 | 33 | / | -5
CN(C)C1CN(Cc2cn(Cc3ccc(C(F)(F)F)cc3)nn2)S(=O)(=O)C1 (stereo not drawn) | / | / | 2 | / | / | /
O=C1SC(SCc2ccccc2)=N/C1=C\c1ccco1 | -15 | -17 | 15 | 2 | / | 12
COc1ccc(CCNc2nc(-c3sc(N)nc3C)cs2)cc1OC | 16 | 37 | 30* | -7 | / | -3
CC(=O)Nc1ccc2c3c(cccc13)C(=O)N(c1ccccc1)C2=O | -3 | 0 | -1 | -7 | -2 | -1
CC(NC(=O)C1CCN(C(=O)c2ccc(F)cc2)CC1)c1ccc(S(N)(=O)=O)cc1 (stereo not drawn) | -2 | 1 | 2 | -4 | 3 | -5
O=C(Cn1[nH]c(=O)c2ccccc2c1=O)NC1CCN(Cc2ccccc2)CC1 | 70* | 13 | -2 | -6 | 6 | -2
CCOC(=O)CCS(=O)(=O)c1nc(-c2ccccc2)cc(C(F)(F)F)n1 | -34 | 2 | -4 | -5 | 74* | -2
Cc1ccccc1C(=O)NC(=S)Nc1ccc2[nH]c(=O)[nH]c2c1 | -1 | 29 | -2 | 1 | 3 | 2
CCN(CC)CCNC(=O)c1c(C)n(-c2ccccc2)c2cc(Br)c(OC)cc12 | 8 | 0 | -9 | -6 | 69* | -1
COc1ccc(-c2noc(-c3ccccc3C(=O)Nc3cccnc3)n2)cc1OC | 35 | 7 | 1 | -1 | / | -1
CCC(=O)Nc1ccc(-c2nc3ccccc3c(=O)o2)cc1 | -4 | 1 | 4 | -8 | -10 | -5
CC(=NNc1nc2ccccc2s1)c1ncccn1 | 0 | -8 | -4 | / | 63* | /
Cc1cc(C)c(-c2cc(NC(=O)COC(=O)c3ccc(NC(=O)CC#N)cc3)n(-c3ccccc3)n2)cc1C | 8 | -4 | 54* | 0 | 11 | -2
O=C(Cn1cc([N+](=O)[O-])ccc1=O)NCC1COc2ccccc2O1 (stereo not drawn) | 5 | 2 | 0 | 1 | -2 | 4
COc1ccc(NC(=O)c2cc(-c3ccccc3)nc3c2c(C)nn3-c2ccccc2)c(OC)c1 | -6 | -2 | 11 | -1 | / | 0
SMILES | Cardio protect | PfGluPho inh | NadD block | A3G deaminase | H9c2 TAG inh | APOBEC3A inh
O=C(NN=Cc1ccc(N2CCOCC2)s1)c1ccc([N+](=O)[O-])cc1 | 63* | -12 | 13 | -3 | -12 | -1
Cc1ccc(-c2csc(NC(=O)c3ccc(-c4ccccc4)cc3)n2)o1 | -29 | 60* | 10 | -8 | 31 | -4
C#CCOCCOCCOCCNc1nc(N2CCN(C(=O)CCCCCCCCCCNC(=O)Cn3cc(C[C@@H](C)O)nn3)CC2)nc(N2CCN(C(=O)CCCCCCCCCCNC(=O)[C@@H]([C@H](C)CC)n3cc(CCCCCN)nn3)CC2)n1 | -18 | 56 | 34* | 4 | 34 | 2
O=C(c1cc(=O)[nH]c2ccccc12)N1CCN(S(=O)(=O)c2ccc(Cl)cc2)CC1 | 88* | -14 | 1 | -8 | 16 | 0
COC(=O)C1=C(C)OC(N)=C(C#N)C1c1cccnc1 (stereo not drawn) | -1 | -6 | -1 | -12 | -12 | -4
COCCNC(=O)c1cnn2c(C(F)F)cc(-c3ccc(C)cc3)nc12 | 4 | 11 | 11 | -9 | 38 | -3
Cc1ccc(S(=O)(=O)Nc2ccc(Nc3ccccc3)cc2)cc1 | -6 | -4 | -11 | -3 | / | 0
Cc1cccc2c1c1ccc3c(c1n2C)C(=O)C=CC3=O | -22 | 57 | 50* | / | / | /
COC1=CC(=O)C=C(OC)C1=O | -47 | 125* | -2 | / | 17 | /
Cc1cc(NC(=O)c2ccc3[nH]c(C)c(C)c3c2)ccn1 | -9 | 46 | -3 | -3 | / | -1
CC(C)[C@H](NC(=O)c1cccc(CN(Cc2ccccc2)C(=O)c2ccccc2)c1)C(=O)O | 17 | -9 | -7 | -4 | -2 | 2
CN(C)CCCN1c2ccccc2CCc2ccc(Cl)cc21 | 0 | -13 | -2 | -4 | 35 | 0
CC(=O)N1CCN(C(=O)c2ccc(NS(=O)(=O)c3ccc4c(c3)OCCO4)cc2)CC1 | -5 | -27 | 1 | -11 | -1 | 2
COc1cc(C(C)=O)ccc1OCC(=O)OC(C)C(=O)c1ccc(F)cc1 (stereo not drawn) | 8 | -58 | -1 | -3 | 5 | 0
CN1C/C(=C/c2ccccc2[N+](=O)[O-])C(=O)/C(=C\c2ccccc2[N+](=O)[O-])C1 | -12 | 31 | 13 | / | 69* | /
COc1ccc(Cl)cc1NC(=O)C/C(C)=N/NC(=O)c1ccccc1[N+](=O)[O-] | -6 | -13 | 2 | -3 | / | 5
COC(=O)c1cc(Cl)c(NC(=O)/C=C/c2ccc(OC)c(OC)c2)cc1OC | 68* | 2 | -10 | 1 | / | 3
Fc1ccc(-n2cc(-c3ccccc3)c3c(=S)nc[nH]c32)cc1 | 85* | 5 | 6 | -8 | / | -8
CCc1nnc(NC(=O)CCC(=O)N2CCN(C3c4ccccc4-c4ccccc43)CC2)s1 | 61* | -38 | 0 | -6 | / | -3
Oc1c(C(c2ccccn2)N2CCCCC2)cc(Cl)c2cccnc12 (stereo not drawn) | 38 | 17 | 7 | -7 | 87* | -3
CCOC1=C/C(=C/c2c(N)n3nc(-c4ccccc4)sc3nc2=O)C=CC1=O | 19 | -15 | 43* | -3 | / | -4
Cc1c(N2C(=O)/C(=C/c3ccccc3)SC2=S)c(=O)n(-c2ccccc2)n1C | 0 | -13 | 2 | 0 | -39 | 4
COc1cccc(-c2cc3nc(C)c(C)c(N4CCN(C(=O)c5ccoc5)CC4)n3n2)c1 | 56* | 19 | 4 | / | 23 | /
COc1ccc(NS(=O)(=O)c2cccc(C(=O)NNC(=O)c3cncc(Br)c3)c2)cc1 | -7 | -26 | -2 | -13 | 13 | -6
CC(=O)Nc1cc(-c2cccc(C(=O)N(C)C)c2)cn2c(-c3ccc(C(C)=O)cc3)cnc12 | 55* | / | 2 | / | 6 | /
